# CHX counter: Cycloheximide Counterscreen for Small Molecule Inhibitors of Shiga Toxin | cell reporter, cycloheximide protein synthesis inhibition counterscreen | max response, % | 12% of 300,000 active; in the data active = max response mostly above about 13%, no sharp cut-off; inactive = mostly below about 14%; also: read at 38.3 µM for the half of the compounds with a filed dose; 0% is about no effect
# Pf growth 48h: Primary qHTS for delayed death inhibitors of the malarial parasite plastid, 48 hour incubation; P. falciparum luciferase growth in erythrocytes, 48 h; Potency, µM (series often up to 28.7 µM), without a hit: at the top dose activity change, negative = inhibition, actives largely listed as inhibitors; 5.9% of 310,000 active; AID 504832, 2011; also: potency is read from the fitted curve at half-maximal effect; % is scaled to controls: 0 for no effect and ±100 for the full control effect
#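 Luminescence readout; reporter = integrated firefly luciferase in P. falciparum. RBC culture at 2% hematocrit, 0.1% parasitemia final, 37 C/5% CO2; decreased signal taken as growth inhibition.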
# Shiga toxin inh: A qHTS for Small Molecule Inhibitors of Shiga Toxin. Vero cells, Shiga toxin protein synthesis inhibition reporter. inhibition, % at 38.7 µM. 9.2% of 290,000 active; in the data active = inhibition mostly above about 28%, no sharp cut-off; inactive = mostly below about 43%; also: 0% is about no effect
# NS1 inh: qHTS Assay for Inhibitors of Influenza NS1 Protein Function; Potency, µM (series often up to 46.1 µM), inactives show at the highest dose activity, positive = more growth; 0.4% of 270,000 active; calls by dose curve; also: potency is read from the fitted curve at half-maximal effect; actives are rising curves; nearly all actives have a fitted effect of over 50% in size
#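 OD600 was taken as the measure of yeast growth restored by compound in an NS1-expressing S. cerevisiae strain. Cells had been washed out of glucose medium and diluted 1:100 into galactose -URA medium, pH 6.0.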
# Sm TGR inh: qHTS Assay for the Inhibitors of Schistosoma Mansoni Peroxiredoxins. purified TGR, DTNB reduction, TNB absorbance 405 nm. Potency, µM (doses to about 114 µM), for inactives: top-dose activity change, negative = inhibition, hits mostly inhibitors. 3% of 360,000 active; also: potency is read from the fitted curve at half-maximal effect; % is scaled to controls: 0 for no effect and ±100 for the full control effect; nearly all actives have a fitted effect of over 60% in size
#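 Kinetic colorimetric format: TGR-catalysed, NADPH-driven DTNB reduction monitored via TNB absorbance. Enzyme dispensed at 20 nM; compound exposure 15 min at room temperature before reaction start.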
# Pf growth 96h: Primary qHTS for delayed death inhibitors of the malarial parasite plastid, 96 hour incubation | P. falciparum luciferase reporter growth, 96 h | Potency, µM (highest dose often 28.7 µM), without a hit: top-dose activity change, negative = inhibition, most hits filed as inhibitors | 6.9% of 320,000 active | AID 504834, 2011; also: potency is read from the fitted curve at half-maximal effect; % is scaled to controls: 0 for no effect and ±100 for the full control effect
#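 Compounds incubated with erythrocytes infected by luciferase-expressing P. falciparum (2% hematocrit, 0.05% parasitemia final) for 96 hours, 37 C in 5% CO2. Growth inhibition scored as decreased luciferase luminescence.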
# * hit, by the source's call; i = inactive; ? = inconclusive; . = not tested or not shown; + = active, no number; [ ] = dose if it differs, or a comment. The list is not random: actives were taken first. Their share in the collection is about 21%. Unless noted, calls follow the shape of the dose curve; as a rule, active = well fitted curve in the direction sought with a large enough effect; inconclusive = small, poorly fitted or top-dose-only effect, or another doubt; inactive = no such curve, though single readings can be large; an effect the other way counts as inactive or inconclusive.
SMILES,CHX counter,Pf growth 48h,Shiga toxin inh,NS1 inh,Sm TGR inh,Pf growth 96h
CCN1CCN(Cc2ccc(NC(=O)Nc3ccccc3Cl)cc2)CC1,47*,-2%,97*,-8%,-4%,0%
Cc1nn(-c2ccccc2)c(C)c1NC(=O)COc1ccc([N+](=O)[O-])cc1,.,-9%,.,.,0%,8%
COc1cc(/C=N/NC(=O)c2ccc3c(c2)OCCO3)c(Br)c(Br)c1O,32*,32%,30,7%,?,34%
CCc1ccc(OCC(=O)N/N=C\c2ccco2)c([N+](=O)[O-])c1,16*,22%,+,0%,-24%,14%
OC(COc1ccc(Br)cc1)CN1CCN(c2ccccc2)CC1 (configuration not stated),-3,12%,-5,-4%,-1%,?
Cc1cccc(N2CCN(C(=O)CN3C(=O)COc4ccc(S(=O)(=O)N5CCCC5)cc43)CC2)c1C,.,.,.,.,2%,.
CN(C(=O)C1CC1)C1CCS(=O)(=O)C1 (configuration not stated),.,11%,.,.,-8%,4%
Cn1c(C(=O)N2CCN(Cc3ccc4c(c3)OCO4)CC2)cc2sccc21,-8,?,-18,-6%,-6%,10µM*
CC(C)C[C@H](NC(=O)c1[nH]cnc1C(=O)N[C@@H](Cc1ccccc1)C(=O)OCc1ccccc1)C(=O)OC(C)(C)C,-1,?,2,?,-15%,?
COc1cc(OC)cc(N2C(=O)CSCC2=O)c1,-1,2.6µM*,2,-4%,-8%,25%
Clc1ccc2c(c1)[C@H]1OCC[C@H]1[C@@H](c1ccco1)N2,25*,100%,66*,-4%,40µM*,?
CCn1c(=O)c2c(nc3n2CCCN3Cc2ccccc2)n(C)c1=O,-4,?,-19,-5%,0%,-16%
COc1ccccc1NC(=O)CN(Cc1ccco1)C(=O)c1cc2ccccc2o1,-2,-22%,16,.,22µM*,-27%
COc1ccc(C2CC(c3ccc4ccccc4c3)=NN2C(=O)COC(=O)C2CCC(=O)N2)cc1 (configuration not stated),47*,190%,127*,.,-1%,276%
COc1ccc(C2CC(c3ccccc3)=NN2C(=O)c2ccc(F)cc2)cc1 (configuration not stated),11,12µM*,-2,2%,-1%,-24%
Cc1ccc(/C=C/C(=O)Nc2cccc3cccnc23)o1,27,2%,-5,-6%,?,117%
O=C(N/N=C/c1ccccc1)c1sccc1OCc1ccc(F)cc1,9,?,2,-53%,-20%,?
Clc1cccc(Cl)c1Cn1ccc(C2CC2)n1,41*,i,64*,.,1%,111%
CCc1nnc(NC(=O)c2ccc(COc3cccc(C)c3)o2)s1,-6,11%,-5,8%,-15%,13%
CCc1nn2c(=O)cc(COC(=O)c3cccc(NC(=O)c4ccccc4C)c3)nc2s1,.,.,.,.,10%,.
Cn1nnnc1N=N/C(=N/Nc1ccccc1)c1ccccc1,17*,?,45,-73%,-12%,?
Cc1ccc(NC(=O)COc2ccc(-c3nn(C)c(=O)c4ccccc34)cc2)c(C)c1,.,.,.,.,-1%,.
COc1ccc([C@@H]2[C@@H]3C(=O)N(C(C)(C)C)C(=O)[C@@H]3[C@]3(Cc4ccc(Cl)cc4)C(=O)N(c4ccc(OC)cc4)C(=O)N23)cc1,.,?,.,.,2%,13µM*
CCN1CCN(CCCNC(=O)c2ccc(/C=C3/Oc4ccccc4N(Cc4cccc(C)c4)C3=O)cc2)CC1,-2,?,27,5%,-7%,?
CCOc1ccccc1NC(=O)CNC(=O)c1nn(-c2ccc(OC)c(OC)c2)c(=O)c2ccccc12,1,13µM*,-4,2%,-11%,?
SMILES,CHX counter,Pf growth 48h,Shiga toxin inh,NS1 inh,Sm TGR inh,Pf growth 96h
Cc1ccc2[nH]c(C(=O)N/N=C/c3ccccc3C(=O)O)c(-c3ccccc3)c2c1,-6,-20%[0.00184 µM],-2,?,0%,0.74µM*
CCOC(=O)c1ccc(NC(=O)COCc2cc(-c3ccc4c(c3)OCO4)on2)cc1,.,.,.,.,-3%,.
COCCNC(=O)CN(Cc1ccccc1)C(=O)CCC(=O)Nc1nccs1,-7,7%,-3,3%,4%,10%
CCOC(=O)Cn1nnc(-c2ccc([N+](=O)[O-])cc2)n1,11*,22%,14,-1%,0%,-16%
COc1cc(NC(=O)CCc2ccccc2)nc(OC)n1,35*,18%,48*,-9%,-22%,1%
COc1ccc(CN2C(=O)C(C)N(C(=O)c3c(F)cccc3F)c3ccccc32)cc1 (configuration not stated),4,1.9µM*,15,-15%,0%,2.1µM*
COc1ccc(/C=N\NC(=O)c2ccccc2OC)cc1COc1ccccc1C,7,13µM*,3,-5%,0%,-7%
Cn1cc(Cl)c(C(=O)OCC(=O)Nc2nc(-c3ccc(Br)cc3)cs2)n1,22*,162%,65*,0%,-9%,301%
COc1ccc(C(=O)/C=C/c2cccs2)c(OC(=O)c2cccc([N+](=O)[O-])c2)c1,60*,51%,132*,1%,7%,-24%
COc1cc2c(c(OC)c1OC)-c1c(cc3c(c1OC)OCO3)CC(C)C(C)(O)C2OC(=O)c1ccccc1 (configuration not stated),-4,.,19,.,.,.
COc1cc(/C=N/NC(=O)c2cc(C3CC3)[nH]n2)ccc1O,16*,2%,40,6%,-3%,10%
Cc1ccc(SCC(=O)NCc2ccccc2)cc1,21*,2%,71*,-15%,-11%,?
CCOC(=O)C(C)Oc1ccc(OCc2ccccc2)cc1 (configuration not stated),14,140%,2,.,4%,19%
CC12CCC(=O)N1C(C(=O)NCCc1ccc(S(N)(=O)=O)cc1)CS2 (configuration not stated),-2,-16%,-21,7%,?,?
COCC(C)Nc1nc(C)c(C(C)=O)s1 (configuration not stated),8,-8%,21,.,-1%,0%
Cc1cc(C)c(C(=O)N(CCN(C)C)CC2CCCN(Cc3ccccc3F)C2)o1 (configuration not stated),-4,12µM*,-5,8%,-15%,?
O=C(CSc1nc2ccccc2s1)NCCOc1ccccc1,15*,28%,17,-4%,-22%,-5%
Cc1ccc(S(=O)(=O)Cn2nnnc2C(C)N2CCN(C(=O)c3ccco3)CC2)cc1 (configuration not stated),-3,10µM*,25,-4%,45µM*,5.2µM*
CC(C)Cc1nnc(NC(=O)c2ccc([N+](=O)[O-])cc2)s1,17*,63%,23,9%,21%,47%
CCC(=O)Nc1ccc(-c2nnc(SCc3ccc(C(=O)Nc4nccs4)cc3)n2CC)cc1,9,7.4µM*,103,?,13%,5%
CC(NC(=O)CN1CCOCC1)c1ccccc1 (configuration not stated),-2,13%,-7,16%,4%,?
CCOc1ccc(NC(=O)c2nccnc2CO)cc1,46*,59%,93*,-11%,-22%,0%

# Assay outcomes: PubChem, National Center for Advancing Translational Sciences (NCATS)
